The panel holds about 83,000 compounds, 20% with a hit somewhere; the sample as a whole holds those more often.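 Cells were grown in 96-well plates and exposed to the test compound at a single concentration for 48 hours; results are reported as percent growth, with values below 10 considered active.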 Unmarked numbers belong to inactive results. The source made the active and inactive calls.
Tested on: HL-60(TB) leukemia
Assay: NCI-60 one-dose screen, 48 h (100 = growth as untreated, 0 = no growth, -100 = all killed)
Conditions: 10 µM unless noted

Compound	growth
CCN(C(=O)CN1C(=O)/C(=C/c2ccco2)SC1=S)C1CCS(=O)(=O)C1 (stereo unspecified)	92.4%
O=C1NC(=O)c2c1c1c3cc(Br)ccc3[nH]c1c1oc3ccc(F)cc3c21	44.6%
COc1ccc(C(=O)Nc2ccc(-c3ccc4c(c3)NC(=O)/C4=C\c3ccc[nH]3)cc2)cc1	89.6%
Cc1ccc(/C=C/C(=O)c2ccc(NC(=O)CSc3nnc(-c4c[nH]c5ccccc45)n3-c3ccccc3)cc2)c(C)c1	79.6%
FC(F)(F)c1cc2c(Cl)ncnc2n1CCN1CCCCC1	-13.5% (active)
COc1ccc(/C=C/c2nc3ccccc3c(=O)n2CC(=O)Nc2ccc(OC)cc2)cc1	82%
O=C1Nc2ccccc2/C1=C/C(=O)c1cc2ccccc2oc1=O	102%
NS(=O)(=O)c1ccc(NC(=O)CSc2ccc(-c3ccccc3)nn2)c(Br)c1	99.2%
COc1ccc2[nH]cc(-c3cc4nc(-c5cn(C)c6ncc(Br)cc56)cc(N)n4n3)c2c1	-61.2% (active)
O=C(Nc1cccc(-c2cn(-c3ccc4oc(=O)ccc4c3)nn2)c1)Nc1cc(C(F)(F)F)cc(C(F)(F)F)c1	34.3%
O=C(c1ccccc1)c1ccc2nc(-c3ccccc3Br)[nH]c2c1	-52.4% (active)
O=c1c2ccccc2nc(-c2ccccc2)n1/N=C/c1ccc2ccccc2c1	35.7%
O=C1Nc2cc(Cl)ccc2/C1=C/c1ccc(OCc2ccc(Br)cc2F)cc1	81.5%
Cc1ccccc1Nc1nnc(-c2c[nH]c3ccccc23)o1	-23.7% (active)
COc1ccc(NC(=O)Cn2c(/C=C/c3cccc(Br)c3)nc3ccccc3c2=O)cc1	92.9%
CNc1nc2ccccc2n2c(-c3ccc(O)c(O)c3)cnc12	-19.6% (active)
Nc1nnc(-c2c[nH]c3ncccc23)c(-c2c[nH]c3ccc(Br)cc23)n1	42%
CCOC(=O)C(Cc1ccccc1)N1C(=O)/C(=C/N2N=C(c3ccc(OC)cc3)CC2c2ccc3ccccc3c2)SC1=S (stereo unspecified)	-18.4% (active)

Compound	growth
O=C1NC(=NC23CC4CC(CC(C4)C2)C3)N/C1=C\c1ccc2ncccc2n1	-19.1% (active)
COc1ccc(OC)c(-n2cc(C#N)c(N)c2C(=O)c2ccc(Cl)cc2Cl)c1	2.46% (active)
O=c1c(-c2nc(-c3ccccc3)c(-c3ccccc3)[nH]2)coc2ccc(F)cc12	54.3%
CC(=O)Nc1ccc(-c2cn(-c3cccc(C(=O)Nc4ccc(F)c(C(F)(F)F)c4)c3)nn2)cn1	62.8%
Cc1ccccc1[C@H]1C(C(=O)c2ccc(Cl)cc2)C2(N[C@@H]1c1ccccc1)C(=O)Nc1ccccc12 (stereo partly specified)	-18.1% (active)
CN1CCO/C1=C(/NC(=O)c1ccc(Cl)cc1)[P+](c1ccccc1)(c1ccccc1)c1ccccc1	54.7%
O=C(Nc1ccc(-c2ccc3c(c2)NC(=O)/C3=C\c2ccc[nH]2)cc1)Nc1cccc(Cl)c1	10.6%
O=C(Nc1ccc(Cl)c(C(F)(F)F)c1)c1cncc(C#Cc2cnc3ccc(N4CCOCC4)nn23)c1	-21.7% (active)
CN(C)CCOc1ccc(C(=O)C2[C@H](c3ccc(Cl)cc3)[C@@H](c3ccccc3)NC23C(=O)Nc2ccc(Cl)cc23)cc1 (stereo partly specified)	-75.6% (active)
Cc1ccc(-c2nc(C#N)c(S(=O)(=O)N3CCN(S(C)(=O)=O)CC3)o2)cc1	2.43% (active)
COc1nc(N)ncc1-c1ccc2ncnc(N3CCc4cc(F)c(Cl)cc43)c2c1	47%
Cc1ccc(NC(=O)CN2CCN(c3ncnc4c3cnn4-c3ccccc3)CC2)cc1	95.4%
COc1ccc(/C=C/c2nc3ccccc3n3c(-c4ccc(Cl)cc4)nnc23)cc1	71.8%
COc1ccc(-c2nc(SC(C)C)nc(NCCc3c[nH]c4ccccc34)c2C#N)cc1	31.6%
COc1ccc2nc(Cl)c(-c3cc(-c4ccccc4)nc(=O)[nH]3)cc2c1	3.35% (active)
Cc1c(C(=O)NNC(=O)c2ccc(Cl)cc2)nnn1-c1ccc(Br)cc1	102%
C=C1CCC2C3(C)COC(c4ccccc4)OC3CCC2(C)C1CC(NCc1ccccc1)C1=CCOC1=O (stereo unspecified)	43.6%
CC1(C)CC(=O)C2=C(C1)N(Cc1ccc(C(=O)O)cc1)C1=C(C(=O)CC(C)(C)C1)C2c1ccc(Cl)cc1	107%
